Counter-ions that a name gives are not always drawn. ± gives the standard deviation of the averaged measurements.

In the test the test system is Toxoplasma gondii RH (in HFF). The test can be described thus: parasite growth relative to the screen mean (all compounds = 100%); higher = less inhibition of parasite growth. As to conditions: 5 µM; 72 h; oxygen 21 %. In outline:
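Parasite growth was reported relative to the screen mean. In that scale, the mean of all compounds equals 100%, and values are averaged over two screens. Compounds from 10 mM DMSO stocks were pin-transferred to 5 µM final onto confluent human foreskin fibroblasts in 96-well plates, infected within 2 h with RH β-Gal–GFP Toxoplasma (MOI 1:5) and grown 72 h at 21% O2, with parasite number read by a CPRG β-Gal assay against in-plate standard curves. Uninfected host-cell viability was checked with CellTiter-Blue.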
`CN(C)[C@@H]1CCc2[nH]c3ccc(NC(=O)c4ccc(F)cc4)cc3c2C1` returned a parasite growth of 124 ± 19%.

`O=S1(=O)c2cccc3cccc(c23)N1CCCN1CCN(c2ccc(F)cc2)CC1` [Fananserin] returned a parasite growth of 130 ± 14%.

On to `Cc1c(CC(C)(C)C(=O)O)n(Cc2ccc(Cl)cc2)c2ccc(F)cc12`, for which the parasite growth is 129 ± 22%.

Compound `COc1ccc(CN2C(=O)C(=O)c3cc(OC(F)(F)F)ccc32)cc1` gave a parasite growth of 68.6 ± 14%.

Turning to `COc1ccc(OC)c2c(=S)c3ccccc3[nH]c12`, the parasite growth worked out at 171 ± 20%.

`O=C1c2ccccc2C(Cc2ccncc2)(Cc2ccncc2)c2ccccc21` [XE 991 dihydrochloride] gave a parasite growth of 34.3 ± 6.2%.

In turn, `Oc1ccc(-c2nc(-c3ccc(F)cc3)c(-c3ccncc3)[nH]2)cc1` registered a parasite growth of less than 0%.

`O=C(O)COc1ccc(OCCNC[C@H](O)COc2ccccc2)cc1` [ICI 215,001 hydrochloride] came in with a parasite growth of 116 ± 14%.

`NS(=O)(=O)c1cc2c(cc1Cl)NC(C1CC3C=CC1C3)NS2(=O)=O` (centres undefined) [Cyclothiazide] had a parasite growth of 118 ± 1.8%.

`CN(N=O)C(=O)N[C@@H](C=O)[C@@H](O)[C@H](O)[C@H](O)CO` [Streptozocin] came in with a parasite growth of 137 ± 5.8%.

Regarding `CCOC(=O)[C@@H](C)Oc1cccc2c(=O)n(CC(=O)Nc3ccc4c(c3)OCCO4)ccc12`, the parasite growth came to 118 ± 12%.

As for `NC(N)=Nc1ccc(Cl)cc1` [4-Chlorophenylguanidine hydrochloride], the parasite growth was 125 ± 3.5%.

For the compound `CSc1ccc2c(c1)C(N1CCN(C)CC1)Cc1ccccc1S2` (centres undefined) [Methiothepin maleate], the parasite growth was less than 0%.

In turn, `N=C(N)S/C=C\C(=O)O` [ZAPA sulphate] returned a parasite growth of 106 ± 28%.

`C[C@@]1(O)[C@H](O)[C@@H](CO)O[C@H]1n1cnc2c(NC3CCCC3)nc(Cl)nc21` registered a parasite growth of 85.3 ± 39%.

On to `COc1cc2c(cc1OC)-c1cc3nc4ccccc4nc3n1C(C)(C)C2`, for which the parasite growth was less than 0%.

`c1cc2c3c(c1)c1c(n3CCNC2)CCCC1` [WAY 629 hydrochloride] displayed a parasite growth of 130 ± 4%.

In the case of `COC1CCC(C(=O)c2ccc3nc4c(cc3c2)CCCO4)CC1` (centres undefined), the parasite growth stood at 136 ± 27%.

In turn, `Nc1nccc(-c2ccc3noc(-c4ccc(Cl)cc4)c3c2)n1` [PIM 1 Inhibitor 2] registered a parasite growth of 69.9 ± 15%.

Compound `CN=c1nc(-c2ccccc2)n(-c2ccccc2)s1` displayed a parasite growth of 127 ± 29%.

Take `Brc1c(NC2=NCCN2)ccc2nccnc12`: the parasite growth came to 128 ± 24%.

In turn, `O=C(c1ccc(F)cc1)C1CCN(CCn2c(=S)[nH]c3ccccc3c2=O)CC1` [Altanserin hydrochloride] yielded a parasite growth of 135 ± 6.3%.

As to `O=C(O)c1cc(=O)c2ccccc2[nH]1` [Kynurenic acid], the parasite growth was found to be 123 ± 18%.

`CCc1cc2c(c(CC)n1)CCC(=O)N2Cc1ccc(-c2ccccc2-c2nn[nH]n2)cc1` [ZD 7155 hydrochloride]: the parasite growth is 91.1 ± 57%.

`c1ccc(CN(CC2=NCCN2)c2ccccc2)cc1` [Antazoline hydrochloride]: the parasite growth is 114 ± 25%.

Turning to `[O-][S+](c1ccccc1)c1ccc2nnnn2n1` (centres undefined), the parasite growth is 111.89 ± 0.016%.

In turn, `O=C(O)c1ccc(-c2c[nH]c3ncc(-c4ccccc4)cc23)cc1C1CCCC1` displayed a parasite growth of 46.2 ± 9.6%.

Turning to `C[N+](C)(C)CCCCCNCC12CC3CC(CC(C3)C1)C2`, the parasite growth is 120 ± 3.1%.

Compound `CC(C)[N+]1(C)[C@@H]2CC[C@H]1C[C@@H](OC(=O)C(CO)c1ccccc1)C2` (some centres undefined) [Ipratropium bromide] registered a parasite growth of 76.1 ± 21%.

In turn, `NS(=O)(=O)C#Cc1ccccc1` [Pifithrin->m] came in with a parasite growth of 123 ± 13%.

`COc1ccc(CCN(C)CCCOc2ccc(S(=O)(=O)c3c(C(C)C)c4ccccc4n3C)cc2)cc1OC` came in with a parasite growth of less than 0%.

In turn, `CCOC(=O)c1ncc2[nH]c3cccc(OC(C)C)c3c2c1C` came in with a parasite growth of 101 ± 26%.

Regarding `CCN1CCC[C@H]1CNC(=O)c1c(O)c(Cl)cc(Cl)c1OC` [Raclopride], the parasite growth stood at 138 ± 25%.

With `CC(C)NCC(O)c1ccc(O)c(O)c1` (centres undefined) [Isoproterenol hydrochloride], the parasite growth came to 172 ± 14%.

Consider `O=C1C(=O)N(Cc2ccc(Cl)c(Cl)c2)c2ccccc21` [Apoptosis Activator 2], for which the parasite growth is 120 ± 3.4%.

For the compound `COc1ccc2cc([C@H](C)C(=O)O)ccc2c1` [Naproxen sodium], the parasite growth stood at 89.9 ± 13%.

With `CCCCCCCC/C=C\CCCCCCCC(=O)NCc1ccc(O)c(OC)c1` [Olvanil], the parasite growth was 155 ± 38%.

As to `CCCCN1CCCC1CNC(=O)c1cc(C#N)c2ccccc2c1OC` (centres undefined) [Nafadotride], the parasite growth amounted to 127 ± 15%.

Compound `CCOc1cc(CC(=O)N[C@@H](CC(C)C)c2ccccc2N2CCCCC2)ccc1C(=O)O` [Repaglinide] came in with a parasite growth of 150 ± 13%.

The values are drawn from the supplement of paper PMC4894684.
